Pf Dd2 growth: qHTS Primary assay for Inhibitors of Plasmodium falciparum Dd2 growth in vitro | Potency, µM (doses to about 28.9 µM), for the others: top-dose activity, negative = inhibition, usual class: inhibitors | hit rate 4.3% among 120,000 | P. falciparum Dd2 growth, SYBR Green, 72 h; active = well fitted inhibition curve with a large enough effect;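 also: plate controls were DMSO vehicle for no effect and reference drug for full effect; nearly all actives have a fitted effect of over 65% in size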
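Infected erythrocytes (Dd2, 0.3% parasitemia, 2.5% hematocrit final) are added to compound in RPMI-1640/Albumax II medium, grown 72 h at 37C in low oxygen, then lysed with saponin/Triton-X containing SYBR Green and read by fluorescence.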
* marks the source's active call; other numbers are inactive results; i = inactive; [ ] = remark or other dose. Shown is part of a subset that was picked to be rich in hits. Potency is read from the fitted curve at half-maximal effect.

SMILES	Pf Dd2 growth
COc1cccc(Nc2cc3[nH]ccc3c(C(=O)NCc3c(C)cc(C)[nH]c3=O)n2)c1	11µM*
O=C(NCc1ccco1)N1CCc2n[nH]c(=O)n2CC1	2%
CCOC(=O)c1oc2ccc(S(=O)(=O)NCC3Cn4cccc4C(=O)N3C)cc2c1C (configuration not stated)	13µM*
CCc1nc2ccc(C(=O)NCc3ccc(N(C)C)cc3)cc2nc1CC	3.5µM*
COC(=O)c1[nH]ncc1CN1CCC(c2nc(-c3ccccc3)no2)CC1	-2%
O=C(COc1ccc(NC(=O)C2CC2)cn1)NCCc1cccs1	-6%
CC(C)Cc1ccc(S(=O)(=O)N(C)CC2CCOC2)cc1 (configuration not stated)	15%[5.79 µM]
CCOC(=O)c1cc(-c2ccc(C)cc2)n(CC(=O)Nc2cc(C)ccc2C)c1C	3%
O=[N+]([O-])c1cc(-c2nc(-c3ccccc3)no2)ccc1NCC1CCCO1 (configuration not stated)	19%
CCOC(=O)c1[nH]c2c(c1Cc1ccccc1C)C(=O)CC(c1ccccc1)C2 (configuration not stated)	8.9µM*
COc1ccc(N2CCN(C(=O)c3cc(NS(=O)(=O)c4ccc(F)cc4)ccn3)CC2)cc1	2%
CCN(CC)C(=O)Cn1c(=O)n(CCCCCC(=O)Nc2ccccc2)c(=O)c2sccc21	12%
CCN(CC)c1cc(CCC(=O)NCCOC)ccn1	3%
Cc1ccc(NC(=O)N2CCC(n3c(C)nc4cccnc43)CC2)c(Cl)c1	22%
Cc1ccc(Cn2cc(S(=O)(=O)c3cccc(C)c3)c(=O)c3cc(F)c(N4CCOCC4)cc32)cc1	10µM*
Cc1nn2c(c1-c1ccccc1-c1ccccc1)N(C(=O)c1cccnc1)CCC2	i
O=C1Nc2ccccc2CNC12CCN(Cc1c[nH]c3ccccc13)CC2	-25%
COc1ccc(Cn2c(C3CCN(C(=O)c4ccc(OC)cc4)CC3)n[nH]c2=O)cc1	-23%
Cc1ccc2c(c1)N(CCC(=O)NCc1ccccc1Cl)C(=O)CO2	46%
Cc1ccc(S(=O)(=O)Cc2noc([C@@H]3C[C@@H](O)CN3Cc3cccnc3)n2)cc1	-14%[44.1 µM]
CC(C)(C)c1ccc(-c2cc(C[C@H]3CNCC[C@H]3CC(=O)N3CCC(n4c(=O)[nH]c5ccccc54)CC3)no2)cc1	6.3µM*
COCCCNC(=O)C(NC(=O)c1ccccc1)C1CCN(C(=O)c2ccc(C)cc2)CC1 (configuration not stated)	i
Cc1ccc(C(=O)N2CCC(Oc3ccccc3-c3nc(-c4ccncc4)no3)C2)cn1 (configuration not stated)	i
COc1cccc(N2C(=O)NC(=NC3CCCCC3)C23CCN(Cc2ccccc2)C3)c1 (configuration not stated)	40%
CC(C)CNC(=O)C1Cn2cccc2C(=O)N1Cc1ccccc1 (configuration not stated)	i
SMILES	Pf Dd2 growth
CC(C)CS(=O)(=O)N[C@H](C)c1onc(-c2cccnc2)c1C(=O)O	7%[44.1 µM]
CCNC(=O)N(C1CC1)C1CCOC2(CCN(C(=O)NCc3ccc(F)cc3)CC2)C1 (configuration not stated)	35%
CCCN1CCN(C(=O)C2CCCN(c3cnc4nccnc4c3)C2)CC1 (configuration not stated)	i
CCC(Sc1nc2ccccc2c2nc(CCn3cncc3C)nn12)C(=O)Nc1cccc(OC)c1 (configuration not stated)	7.1µM*
Cc1noc([C@@H]2CN(C(=O)Cc3c(F)cccc3Cl)C[C@H]2C(N)=O)n1	i
CC1CCCCN1CCCNC(=O)c1ccc2c(c1)sc1nc(-c3ccc(F)cc3)cn12 (configuration not stated)	1.4µM*
CC(=O)N1CC2(CCCN2CC2CC2)Cc2ccccc21 (configuration not stated)	10µM*
CC1CCCCN1C(=O)CSc1nc(-c2ccccc2)no1 (configuration not stated)	10µM*
CCc1ccc2nc(N3CCC(C(=O)NCCC(C)C)CC3)sc2c1	i
CCOc1ccc(CCNC(=O)CN2C(=O)C(CC)Oc3ccccc32)cc1OCC (configuration not stated)	16%
O=C1CCCCC(Cc2ccccc2)(C(=O)Nc2cccnc2)N1 (configuration not stated)	9%
COc1cccc(CN2CCC3(Cc4ccccc4NC3=O)C2)c1 (configuration not stated)	-4%[44.1 µM]
COc1cccc(-c2cc(-c3ccncc3)c3cncn3c2)c1OC	10µM*
CC(=O)N1CCN(C(=O)CCc2nc3ccc(F)cc3[nH]2)CC(O)C1 (configuration not stated)	7%
O=C(CSc1c2c(nc3cc(Cl)ccc13)CCCC2)N1CCN(c2ccccc2)CC1	11µM*
COc1ccc(-c2noc(-c3cccn3CC(=O)N3CCOc4ccc(C)cc43)n2)cc1F	4µM*
O=C(NCCCN1CCCCC1)c1[nH]c2ccccc2c1Sc1ccc(Cl)cc1	i
Cc1c(O)cccc1C(=O)N1CCCN(Cc2ccc(F)cc2)C(C(C)C)C1 (configuration not stated)	4µM*
COc1ccc(NC(=O)C2CCCN(S(=O)(=O)c3ccc4c(c3)oc(=O)n4C)C2)c(OC)c1 (configuration not stated)	-11%
CCn1ccnc1CN(C)C(=O)c1cc(COc2ccc3c(c2)OCO3)[nH]n1	-8%
COc1ccc(Cl)cc1NC(=O)CSc1nccn1-c1ccc(Cl)cc1	i
COc1ccc2c(c1)c1c(c(=O)n(-c3ccc(F)c(Cl)c3)c(=O)n1CC(N)=O)n2C	11%
O=C(Cn1cccc1-c1nc(-c2ccccc2)no1)NCCc1ccc(Cl)cc1	39%
O=C1CCN(C(=O)C2CCN(C(=O)c3cccs3)CC2)CCCCCCN1	-6%
CCc1nnc2ccc(NC3CC3)nn12	2%
SMILES	Pf Dd2 growth
Cc1cc2n(n1)CCCN2C(=O)Nc1ccc(C)c(Cl)c1	8%
CC(C)C(=O)N1Cc2ccccc2CC2(CCN(CC3CCNCC3)C2)C1 (configuration not stated)	2%
O=C(c1cccs1)N1CC2CC(C1)[C@H]1CCCC(=O)N1C2 (some centres not stated)	7%
COc1cccc(CN2CCOC3(CCN(Cc4ccc5[nH]ccc5c4)CC3)C2=O)c1	-17%[44.1 µM]
COCCc1noc(-c2ccccc2OC2CN(C(=O)c3cnccn3)C2)n1	49%
O=S(=O)(c1cccc2nonc12)N1CCC2(CCCNC2)C1 (configuration not stated)	-9%
Cn1nccc1C(=O)N1CCC2(CC1)CC(N(Cc1ccc(F)cc1)C1CC1)CCO2 (configuration not stated)	-22%
CN1CCN(C(=O)c2ccc3c(c2)N(Cc2cccc(Cl)c2)C(=O)c2ccccc2S3(=O)=O)CC1	i
CCOc1ccc(NC(=O)Cn2nnc(-c3nc(-c4ccncc4)no3)c2N)cc1	-5%
CN(C)c1ccc(NC(=O)Cn2c(SCc3ccc(F)cc3)nc3ccncc32)cc1	i
COc1cc(N2CCC(CO)(Cc3ccccc3C(F)(F)F)CC2)ncn1	-17%
COc1ccc(-c2noc(-c3nnn(-c4ccc(C)cc4C)c3C)n2)cc1	25%
O=C(NC1CCCC1)C1CCCN(C2CCN(C3Cc4ccccc4C3)CC2)C1 (configuration not stated)	-12%
CCCN1C(=O)c2[nH]nc(-c3cccc(OC)c3)c2C1c1ccccn1 (configuration not stated)	-5%
CN1CCN(CC2(c3nc4c([nH]3)CC(C)(C)CNC4=O)CC2)CC1	17%
O=C(NCCc1nc(-c2ccccc2)cs1)c1ccc2nccn2c1	0%
O=[S+]([O-])(c1ccccc1)N1CC2(COCCN(Cc3ccc(F)cc3F)C2)C1	1%[44.1 µM]
O=C(Nc1cccc(O)c1)c1cc(-c2ccccc2F)no1	-13%

Screening results from PubChem.
